Results filed as inconclusive are left out. Active and inactive are the calls of the source. Calls follow the shape of the dose curve; as a rule, active = well fitted curve in the direction sought with a large enough effect; inconclusive = small, poorly fitted or top-dose-only effect, or another doubt; inactive = no such curve, though single readings can be large; an effect the other way counts as inactive or inconclusive.

A short description of test [1]: qHTS of pediatric cancer cell lines to identify multiple opportunities for drug repurposing: Primary screen for SK-N-MC cells (AID 1347093). Also: potency is read from the fitted curve at half-maximal effect. The method, boiled down:
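Metabolically active cells were quantified by ATP-dependent luminescence (CellTiter-Glo, 15 min at room temperature) following 48 h treatment. Cells had been plated at 500-1,000 per well and settled for 5 h beforehand.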
In general terms: Quantitative high-throughput screening tests each substance at several concentrations.

Test [2] is described as follows: qHTS of pediatric cancer cell lines to identify multiple opportunities for drug repurposing: Primary screen for NB-EBc1 cells (AID 1347095). Also: potency is read from the fitted curve at half-maximal effect. The method, boiled down: (§1)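 Viability was measured as metabolically active cells after 48 hours of treatment, read by CellTiter-Glo luminescence. Compounds were tested at multiple final concentrations, giving concentration-response curves.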

A short description of test [3]: qHTS of pediatric cancer cell lines to identify multiple opportunities for drug repurposing: Primary screen for U-2 OS cells (AID 1347096). Also: nearly all actives have a fitted effect of over 50% in size. In a few lines: (§2)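 Cells (500-1,000/well) rested 5 h, then received compounds for 48 h; metabolically active cells were measured by CellTiter-Glo luminescence. Final concentrations spanned up to 46 µM (MIPE, 11-point) or 0.59 nM-46 µM (NPC, 8-point) in primary screens, 11-point in follow-ups.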

Test [4] in a line: qHTS of pediatric cancer cell lines to identify multiple opportunities for drug repurposing: Primary screen for Saos-2 cells (AID 1347097). Also: nearly all actives have a fitted effect of over 40% in size. Also: potency is read from the fitted curve at half-maximal effect. The method, boiled down:
as §1

Test [5] is described as follows: qHTS of pediatric cancer cell lines to identify multiple opportunities for drug repurposing: Primary screen for SK-N-SH cells (AID 1347098). Also: nearly all actives have a fitted effect of over 65% in size. Also: potency is read from the fitted curve at half-maximal effect. In a few lines:
as §2

Test [6] in a line: qHTS of pediatric cancer cell lines to identify multiple opportunities for drug repurposing: Primary screen for LAN-5 cells (AID 1347100). Also: potency is read from the fitted curve at half-maximal effect. In a few lines: as §2
The nature of test [7]: qHTS of pediatric cancer cell lines to identify multiple opportunities for drug repurposing: Primary screen for BT-12 cells (AID 1347101). Also: nearly all actives have a fitted effect of over 25% in size. Also: potency is read from the fitted curve at half-maximal effect. In a few lines: as §2
Test [8] in a line: qHTS of pediatric cancer cell lines to identify multiple opportunities for drug repurposing: Primary screen for Rh18 cells (AID 1347102). Also: nearly all actives have a fitted effect of over 65% in size. Also: potency is read from the fitted curve at half-maximal effect. In a few lines:
as §2

A short description of test [9]: qHTS of pediatric cancer cell lines to identify multiple opportunities for drug repurposing: Primary screen for NB1643 cells (AID 1347099). Also: nearly all actives have a fitted effect of over 50% in size. Also: potency is read from the fitted curve at half-maximal effect. In a few lines:
as §1

Test [10] can be described thus: qHTS of pediatric cancer cell lines to identify multiple opportunities for drug repurposing: Primary screen for BT-37 cells (AID 1347094). Also: potency is read from the fitted curve at half-maximal effect. In a few lines:
as §1

Turning to `COc1ccc2c(c1)CCCC2=O`, the Potency entry in test [1], in test [2], in test [3], in test [4], in [5] and in test [6] was “inactive” each time. The Potency result in [7] and in [8] was “inactive” throughout.
`COC(=O)[C@H]1[C@H]2C[C@@H]3c4[nH]c5cc(OC)ccc5c4CCN3C[C@H]2C[C@@H](OC(=O)/C=C/c2ccc(O)c(OC)c2)[C@@H]1OC`: the Potency is 5.96 µM (active) in test [1], 16.8 µM (active) in test [4], 21.7 µM (active) in test [5] and 21.1 µM (active) in [6].
With `CC(C)(C)c1ccc(O)c(O)c1`, the Potency is 6.86 µM (active) in test [1]; 6.11 µM (active) in test [2]; 48.6 µM (active) in [4]; 25 µM (active) in test [5]; 17.2 µM (active) in test [9]; 19.3 µM (active) in test [6]. In addition, in test [7], the Potency was 25.2 µM (active).
On to `OCCOCCN1CCN(C(c2ccccc2)c2ccc(Cl)cc2)CC1` (stereo not drawn), for which the Potency entry in test [10], in test [2], in test [3], in test [4], in [5] and in test [6] was “inactive” in each case. Also, the Potency entry in test [7] was “inactive”.
Consider `CC(C)Cc1ccc(C(C)C(=O)OCc2ccccn2)cc1` (stereo not drawn), for which the Potency result in test [10], in test [2], in test [3], in test [4], in test [5] and in test [9] was “inactive” in each case. In addition, the Potency entry in test [6], in test [7] and in test [8] was “inactive” in each case.
In the case of `Nc1ccc2cc3ccc(N)cc3nc2c1`, the Potency in test [10] is 9.78 µM (active); in test [2], 4.73 µM (active); in [5] it was 7.7 µM (active); in test [6], 4.22 µM (active); in test [7], 7.77 µM (active).
In the case of `CCOC(=O)c1ccc(O)c(O)c1`, the Potency entry in test [10], in test [3], in test [5], in [9] and in test [8] was “inactive” throughout.
`COc1cc2c(cc1OC)C(=O)CC2`: the Potency result in [10], in [2], in [3], in test [4], in test [5] and in test [9] was “inactive” throughout. The Potency entry in test [6], in [7] and in [8] was “inactive” throughout.
As to `CN1CCC(Nc2ncc3ncnc(Nc4ccc(F)c(Cl)c4)c3n2)CC1`, the Potency was 17.4 µM (active) in test [10], 17.2 µM (active) in test [5] and 26.6 µM (active) in [8]. For the same compound, the Potency entry in test [2], in [4] and in [9] was “inactive” in each case.
With `Nc1ccc(C(=O)OCC(O)CO)cc1` (stereo not drawn), the Potency result in test [10], in [2], in [3], in test [4], in test [5] and in [6] was “inactive” each time. Moreover, the Potency entry in test [7] and in [8] was “inactive” throughout. In addition, the Potency in test [9] is 0.001 µM (active).
Take `C[C@@H](C1=C(CCN(C)C)Cc2ccccc21)c1ccccn1`: the Potency result in test [10], in test [2], in test [3], in test [4], in test [9] and in test [6] was “inactive” in each case. Moreover, the Potency result in test [7] and in test [8] was “inactive” each time.
Take `O=C1Nc2ccccc2C1(c1ccc(O)cc1)c1ccc(O)cc1`: the Potency result in test [10], in [2], in test [3], in [4], in [6] and in test [7] was “inactive” each time. The Potency entry in [8] was “inactive”.
As for `Cc1oc(-c2ccccc2)nc1CCC(=O)c1ccc(CC2SC(=O)NC2=O)cc1` (stereo not drawn), the Potency entry in test [10], in test [2], in test [4], in [5], in [9] and in test [8] was “inactive” throughout.
Consider `CCOCCn1c(C2CCN(CCc3ccc(C(C)(C)C(=O)O)cc3)CC2)nc2ccccc21`, for which the Potency result in test [10], in [2], in test [3], in test [4], in test [9] and in test [6] was “inactive” throughout. Moreover, in test [7], the Potency result was “inactive”.
Take `CCOC(=O)c1cc(=O)c2c(OCC(COc3cccc4oc(C(=O)OCC)cc(=O)c34)OC(=O)[C@@H](N)CCCCN)cccc2o1`: the Potency result in test [10], in [2], in test [3], in test [4], in [5] and in test [9] was “inactive” each time. Besides, the Potency result in [6] and in test [7] was “inactive” throughout.
Take `Nc1ccc(O)cc1`: the Potency result in test [10], in test [2], in test [5], in test [7] and in test [8] was “inactive” throughout. The Potency in [6] is 15 µM (active).
`Cc1ccccc1C(=O)N1CC/C(=N\OS(=O)(=O)O)c2ccc(Cl)cc21`: the Potency entry in test [10], in test [2], in test [3], in test [4], in test [5] and in test [9] was “inactive” each time. Moreover, the Potency result in test [6], in test [7] and in test [8] was “inactive” throughout.
With `COc1cc2nc(Cl)nc(N)c2cc1OC`, the Potency result in [10], in test [2], in test [3], in test [4], in test [5] and in test [9] was “inactive” throughout. For the same compound, the Potency entry in [6] and in test [8] was “inactive” in each case.
On to `O=C1OC2(c3ccccc31)c1cc(I)c(O)c(I)c1Oc1c2cc(I)c(O)c1I`, for which the Potency entry in [10], in [2], in [3], in [5] and in [6] was “inactive” each time.
In the case of `COc1ccccc1N1CCN(CC(O)COc2cc(OC)c(OC)c(OC)c2)CC1` (stereo not drawn), the Potency result in test [10], in test [2], in test [3], in test [4], in [5] and in test [6] was “inactive” each time. Moreover, the Potency result in test [7] and in test [8] was “inactive” throughout.
Regarding `CCC(CN)=C(c1ccccc1)c1ccccc1`, the Potency entry in [10], in test [2], in test [3], in [4], in test [9] and in test [6] was “inactive” in each case. The Potency entry in test [7] and in test [8] was “inactive” throughout.
For `CC(C)C(=O)OCc1cccc(OC(=O)[C@@H]2N3C(=O)[C@@H](NC(=O)Cc4ccccc4)[C@H]3SC2(C)C)c1`, the Potency result in test [10], in test [2], in test [3], in test [4], in test [5] and in test [9] was “inactive” each time. The Potency entry in test [6], in [7] and in test [8] was “inactive” each time.
